Test results taken from the supplement of paper PMC6555819.

Each sequence was assayed on VDR:RXRa (NR concentration 270 nM, RXRa partner concentration 90 nM) (assay: PBM binding z-score (relative to random genomic background probes); higher = stronger binding; sequences stand for … in GC…GCGATTGACAGCGTAGAATGAAGG).
Experimental: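 Protein-binding microarray (Agilent 4x180K custom design, double-stranded 60-nt probes: 5' GC cap, 34-nt variable region, 24-nt constant primer region; full probe sequence given). Purified or IVT nuclear receptor:RXRα heterodimers (3:1 NR:RXRα, mostly 270:90 nM) or homodimers were incubated for 1 h in PBS with 2% milk and no ligand, then detected with Alexa488 antibodies. Fluorescence from o1-orientation probes (~5 replicates averaged) was converted to z-scores against 500 random hg19 background probes. Variable regions are seed direct-repeat (DR0–DR5) sites, all their single-nucleotide variants and half-site ablations.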

Sequence | PBM binding z-score
AGTCAAAGTTCATCTAGGTACCGTAAGATATGCT | 4.98
ACTACTAGTTGAGACGAGGGCAACCGATAGGTTG | 0.46
ACTAGTTGGTCAGCTGAGGTCAGACACAATTCGG | 3.07
ACTACTAGTTGACTTAGGGCAACCGATACGACGC | 0.191
TGAATGAGGGTAAAGATCAGGGAACGTGGCGTCG | -0.0441
CATACAGCGTCAGCTAGGCCAGAGTAGGGACGGC | -0.851
CGAACTAGGTCAGAACAAGACAGTGAAGGATGAT | 0.215
TCTATTAGTTGAAGGGCAACCGACGAGTCCGTTT | 1.09
GCATATAGGTAATACAAGGTGAAAGGCCGATTGT | 0.402
AGAACGAGGGCACTGAGTTGATAGCACGGGTGGC | 4.52
TCTCGGAGGGCACGAAGGTCAGAGCTTTCCAGAG | 5.15
AATAGTTGGTCAGCTGAGGTCACACACAATTCGG | 4.69
TAGCCTAGGTCAGATCGGACCAGTATACGCTATA | 0.34
CCAGACAGGTGAAAGGGAACTCAGTCTGGTACGC | -0.152
CGCCCAAGGTCAATGCTAGGTCAGTGAAAGCATT | 4.59
ATCTCGAGGTAAAGTTCAGTGAAAGATCGATAGA | 1.64
TCTCGGAGTACACGAAAGGTCAGAGCTCGACATC | 3.41
TCTTGTAGATCAAGCAGGTGAAGAAAGCCTGAGT | 0.0815
AGTCAAAGTTCATCTAGGCAACGTAAGATATGCT | 4.9
CGAACTAGGTCAGAACAGGAAAGTGAAGGATGAT | 0.0955

Sequence | PBM binding z-score
GATACAGGGTCAGTTAGAGGCCAGAGTATGGAAA | 2.97
AATACAGAGTCACTAGGCCAGAGTAGGTACGAAT | -0.0941
ATCTCTAGGTAATAGTTCAGTGAATCCCGAGGAT | 0.188
ATCGAAAGGGCGACGAGGTGAGTATACACCGTTT | 1.32
CCGAGTAGGTTATGGGTCATTCAGGCAACGGTGA | 2.67
CATACAGGGTCACCTAGGCCAGAGTAGGGACGGC | 5.14
GCATACAGGTGAAACGCAGGTAACTCAGGGTGGC | -0.304
GCTAGTTGGTCAGTAAAAGGTCACGCACCGGTCG | 4.36
ATCGAAAGGTCGAGGTGAGTACAGAGAAAGGGAA | 4.25
CCTTACGGGTCACTGACAGGCTATAGCATTTGGA | 3.07
CCGGCTAGGTCATGGTCAGCTAATCTACAGTATG | 1.63
GCAGACATGTGAAACGCAGGTAACTCAGGGTGGC | -0.478
CCTAGTTGGTCAGGCGGTCACACACCGGATATGA | 0.0126
AATATTAGTTGAGACGAGGGCAACCGATAGGTTG | 1.01
GTACCAAGGTGAATAGGACGTTGATGAGTAGGCG | -0.357
TCGAGCAGGCCAGAGGGTCACTCAAGAGGTACGG | 1.48
TCATATAGGTAAACAGGTCAAAGTCCGTAAGTTA | 2.87
TCGAGTGGGTTACCAATGGGGCATTCAGCTTTCT | 0.0141
GCTAGTTGGTCAGTAAGAGGTCACACACCGGTCG | 4.12
TCTTGTAGATCAATAGAGATTAAGAAAGTGCGCT | 0.285
